Reference: PubChem BioAssay (NCI)
Compounds without any hit were thinned out: in the full panel of roughly 83,000, 20% have a hit.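 Step 1: grow cells in 96-well plates. Step 2: add test compound at a single concentration. Step 3: incubate 48 h. Step 4: record percent growth.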 Unmarked numbers belong to inactive results. Active and inactive are the calls of the source. The calls were made as follows: active = growth percent below 10; inactive = the rest.

Columns and labels:
Test in all cases: NCI-60 one-dose screen, 48 h (100 = growth as untreated, 0 = no growth, -100 = all killed)
Settings in all cases: 10 µM unless noted
BT-549 breast = tested on: BT-549 breast
MDA-MB-435 melanoma = tested on: MDA-MB-435 melanoma
SW-620 colon = tested on: SW-620 colon
MCF7 breast = tested on: MCF7 breast
HCT-116 colon = tested on: HCT-116 colon
HCC-2998 colon = tested on: HCC-2998 colon
KM12 colon = tested on: KM12 colon

Compound	growth (BT-549 breast)	growth (MDA-MB-435 melanoma)	growth (SW-620 colon)	growth (MCF7 breast)	growth (HCT-116 colon)	growth (HCC-2998 colon)	growth (KM12 colon)
Cc1ccc(NC(=O)CSc2nnc3n(Cc4ccccc4)c(=O)c4c(C)c(C(N)=O)sc4n23)cc1	74.3%	31.5%	53.7%	44.8%	9.8% (active)	34.3%	51.2%
COc1ccc(OC)c2c1[nH]c(=O)c1c3ccccc3cn21	-11.6% (active)	-97.9% (active)	-59.8% (active)	-78.5% (active)	-71.5% (active)	-77.4% (active)	-52.6% (active)
COC(=O)[C@]1(CCSC)N[C@H](c2cn(-c3ccccc3)nc2C)[C@@H]2C(=O)N(c3ccc(C)cc3)C(=O)[C@@H]21	82.8%	105%	106%	102%	92.5%	96.4%	104%
COc1ccc(Cn2c(NCCCN(C)C)nc(=O)n(Cc3ccc(F)cc3)c2=O)cc1	92.5%	102%	100%	87.9%	93.8%	101%	99.8%
O=C(CCc1nnc(SCc2ccccc2)s1)c1nc2ccccc2[nH]1	108%	102%	107%	92.1%	95%	101%	110%
CC(=O)c1cc(C(=O)c2ccc3c(c2)Sc2ccccc2N3)c2c(C)cc(C)cn12	28.5%	-22.1% (active)	20.8%	15.1%	3.76% (active)	18%	11.1%
CCCCCCC/C(=N\N=C(N)N)c1ccc(O)cc1	46.9%	41.6%	49%	-21.8% (active)	18.3%	-77% (active)	48.8%
CCCCC(C#N)C(N)=O (stereo unspecified)	114%	114%	111%	97.7%	98.4%	104%	119%
COc1ccc2c(c1)/C(=C\c1c[nH]c3ccc(F)cc13)C(=O)N2	106%	91.5%	107%	60.3%	80%	92.7%	21.1%
COc1ccc(C(=O)/C=C/c2c(Cl)nc3c(c(C)nn3-c3ccccc3)c2-c2ccc(Br)cc2)cc1	97.5%	107%	110%	96.7%	102%	114%	109%
O=C1c2ccccc2C(=O)c2c1cccc2-n1nnc2ccccc21	113%	121%	105%	112%	86.5%	83.4%	110%
Cc1c(C(N)=O)sc2c1c(=O)n(Cc1ccccc1)c1nnc(S(=O)(=O)CC(=O)Nc3ccc(Cl)cc3)n21	75.7%	46.2%	39.6%	73.5%	15%	26%	55%
Nc1ccccc1-c1ccc([N+](=O)[O-])cc1	-33.9% (active)	52.4%	43.8%	40.1%	60.1%	29.8%	24.1%
COc1ccccc1[C@H]1c2[nH]c3ccccc3c2C[C@H]2C(=O)N(CCCCCCC(=O)NO)CC(=O)N12	67.8%	45.4%	15.6%	37.7%	18.3%	38.9%	77.8%
COc1ncc(-c2ccc3nccc(C#CCN4CCN(S(C)(=O)=O)CC4)c3c2)cc1NS(=O)(=O)c1ccc(F)cc1F	-17.6% (active)	-23% (active)	0.433% (active)	6.88% (active)	-10.4% (active)	-37% (active)	-57.2% (active)
CC(c1cc(Cl)ccc1O)c1cc(Cl)ccc1O	44.7%	-2.51% (active)	30.6%	20.1%	15.2%	63%	31.8%
O=c1ccn(C2CCCO2)c(=O)[nH]1 (stereo unspecified)	118%	103%	102%	99.4%	97.2%	104%	108%

Compound	growth (BT-549 breast)	growth (MDA-MB-435 melanoma)	growth (SW-620 colon)	growth (MCF7 breast)	growth (HCT-116 colon)	growth (HCC-2998 colon)	growth (KM12 colon)
O=[N+]([O-])c1ccc2c(c1)S(=O)c1cc([N+](=O)[O-])ccc1N2	102%	106%	95.8%	99.2%	94%	104%	102%
Oc1[nH]c2ccccc2c1/C=c1/ccc2c(c1)N=C(c1cc(F)cc(F)c1)N=2	40.4%	25.2%	36.4%	25.1%	28.7%	81.1%	34%
CCOC(=O)c1c(NC(=O)C2CCCCC2C(=O)O)sc2c1CCCC2 (stereo unspecified)	102%	97.4%	101%	98.1%	109%	110%	109%
O=C(/C=C/c1cc2ccccc2[nH]c1=O)c1ccc(O)cc1	28%	34.3%	-10.8% (active)	14.7%	12.9%	93.1%	-8.87% (active)
COc1ccc(-c2noc(N)c2-c2cc(OC)c3c(c2)OCO3)cc1	48%	-59.3% (active)	17.5%	19.1%	20%	46%	23.9%
Nc1ccc2c3c(cccc13)-c1ccccc1-2	71%	96.5%	102%	88.8%	92.2%	103%	87.8%
O=C(NCCc1ccccc1)C1CCC(=O)N1Cc1ccc(Br)cc1 (stereo unspecified)	107%	110%	97.5%	102%	77.9%	108%	106%
CN(C)c1ccc2[nH]c3c(C(N)=O)cc(=O)c(=O)c=3oc2c1	45.9%	-70.1% (active)	33.8%	2.37% (active)	-10.1% (active)	97.7%	96.3%
COc1ccc2c3c(c(OCCCN(C)C)nc2c1)-c1ccc(Cl)cc1C3=O	92.5%	-7.72% (active)	-78.7% (active)	-82.3% (active)	-90.9% (active)	-95.2% (active)	-32.2% (active)
CC(C)[O-].CC(C)[O-].CN(CCN(C)Cc1cc(F)cc(F)c1[O-])Cc1cc(F)cc(F)c1[O-].[Ti+4]	-1.16% (active)	-24.5% (active)	0.502% (active)	-42.2% (active)	-0.794% (active)	57%	-30.7% (active)
Cc1cc(O)c2c(c1)C[C@H]1[C@@H]3CC[C@H]4CC(=O)CC[C@]4(C)[C@H]3CC(=O)[C@]21C	91.4%	91.1%	103%	95.6%	77.1%	87.9%	81.2%
O=C(Nc1ccc(Cl)cc1Cl)Nc1ccc(-c2cccnc2)cc1N1CCC(CO)CC1	66.6%	21.4%	17.6%	20%	18.1%	35.2%	25.3%
C/C(=C\CCc1ccoc1)CC/C=C(\C)CCCN1CCC(CO)CC1	54.2%	44.2%	18.2%	28.9%	31%	46.5%	44.6%
OC(CCC(O)(c1ccccc1)c1ccccc1)(c1ccccc1)c1ccccc1	121%	69.9%	69.6%	87.3%	80.5%	83.4%	75%
N#CCNc1ccccc1N	87.2%	106%	100%	88.8%	85.3%	96.9%	94%
CCOC(=O)c1c2c(c(C)n1Cc1ccc(OC)cc1)-c1nc(N)ncc1CC2	119%	110%	100%	106%	94.8%	80.3%	109%
